High-throughput results as filed in PubChem.
The entries come from a sample that favours hits as a whole.
Dicer processing – blocks human Dicer maturation of pre-miR-21; z-score at 25 µM; cat-ELCCA pre-miR-21 Dicer processing, chemiluminescence; stronger effect = higher value; 6% of 47,000 active; in the data active = z-score above about 3, passing the limit was not always enough;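 also: plate controls were vehicle for no effect and no enzyme for full effect; higher signal means more uncleaved substrate so more Dicer inhibition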
Starred values were filed as active, the others as inactive.

SMILES	Dicer processing
Cc1cc(=O)n(-c2ccc(O)cc2)[nH]1	-7.2
CCn1c(N2CCOCC2)nc2c1c(=O)[nH]c(=O)n2C	-0.43
CNC(=O)c1ccccc1Sc1cccc2ccccc12	-0.4
COc1ccc(Cc2nnc(Nc3ccc(Cl)cc3Cl)o2)cc1OC	3.9*
O=C1C(=O)N(CCCN2CCOCC2)C(c2ccco2)/C1=C(\O)c1ccccc1 (configuration not stated)	12
COc1cc2c(cc1OC)C1N(CC2)C(c2ccccc2)=NN1c1ccccc1 (configuration not stated)	1.4
c1ccc(-c2nnc3c4cnn(-c5ccccc5)c4ncn23)cc1	3.1*
CCC1CSC(Nc2ccc(OC)cc2)=N1 (configuration not stated)	0.75
CCOC(=O)c1cc(C#N)c(Nc2cccc(Cl)c2)nc1C(F)(F)F	-1.3
ONC=Nc1ccccc1Sc1nc2cc(Cl)ccc2s1	3.1*
CC1C(c2ccccc2)OCCN1CN1C(=O)c2ccccc2C1=O (configuration not stated)	3.7*
COc1cccc(C2C3=C(CC(C)(C)CC3=O)Nc3ncnn32)c1 (configuration not stated)	0.19
CCOc1ccc2c(c1)C(=O)c1cc(O)ccc1-2	1
O=C(Nc1ccccn1)c1cccc(C(=O)Nc2ccccn2)n1	3.5*
Cc1cccc(NC(c2ccccc2)c2ccc3ccc(C)nc3c2O)n1 (configuration not stated)	1.7
Fc1cccc(Cl)c1CSc1nnc(-c2cn3cc(C(F)(F)F)cc(Cl)c3n2)o1	-0.51
Cn1c(=O)c2c(ncn2CC(O)CN2CCCCC2)n(C)c1=O (configuration not stated)	2.3
O=C(CCc1ccc(O)cc1)NNC(=S)Nc1ccc(Cl)c(Cl)c1	0.05
CC(C)n1cc(-c2noc(-c3cccs3)n2)c(=O)n(Cc2ccccc2)c1=O	3.1*
CC(=O)c1ccccc1C(=O)c1ccccc1	-1.2
Cn1cnc(-c2ccccc2NS(=O)(=O)c2ccc(Cl)cc2)n1	0.08
COc1ccc(C(=O)c2oc3ccc4ccccc4c3c2C)cc1	-1.3
CN(CCc1ccccn1)C(=O)Nc1ccccc1	41
CCCCCOC(=O)C1=C(C)NC2=C(C(=O)CCC2)C1c1ccc(O)c(OC)c1 (configuration not stated)	0.27
c1cc2c(cc1CNCc1ccc3c(c1)OCO3)OCO2	2.4
SMILES	Dicer processing
Fc1cccc(CN2CCN(Cc3cccc4ccccc34)CC2)c1	0.8
Oc1ccccc1-c1ccnc2cc(-c3ccccc3)nn12	4.4*
CCSCCOC(=O)C1=C(C)NC2=C(C(=O)CC(c3ccc(OC)cc3)C2)C1c1ccc(F)cc1 (configuration not stated)	1.7
CCOC(=O)C(C(=O)OCC)c1c([N+](=O)[O-])c(=O)n(C)c2ccccc12	-1.6
COc1ccc(NC(=S)N2N=C3c4ccccc4CCC3C2c2ccc(F)cc2)cc1 (configuration not stated)	0.71
O=C(O)c1ccc2c(=O)n3c4ccccc4nc3c3ccc(C(=O)O)c1c23	3.1*
O=S(=O)(Cc1ccccc1)c1ncc(CO)n1Cc1ccccc1	1.6
CCOC(=O)c1cc(-c2ccccc2)n(-c2ccc(N3CCOCC3)cc2)c1C	4.3*
CCOC(=O)c1c(CSC#N)oc2ccc(OC(C)=O)cc12	1.8
CSc1sc(C)cc1C1C(C#N)=C(N)N(c2cccnc2)C2=C1C(=O)CC(c1ccccc1)C2 (configuration not stated)	5.8*
COC(=O)C1=C(C)NC2=C(C(=O)CC(c3ccc(OC)cc3)C2)C1c1ccc(OC)cc1 (configuration not stated)	-1.5
CC(=O)NC(CC#N)[C@@H](OC(C)=O)[C@H](OC(C)=O)[C@@H](COC(C)=O)OC(C)=O (some centres not stated)	-0.08
CC(C)(C)c1ccc(Oc2coc3cc(O)ccc3c2=O)cc1	-1.3
Cc1cc(C)nc(N2CCN(C(=O)CSc3nc4ccccc4nc3N3CCCCC3)CC2)n1	2.6
COc1ccccc1-n1cnc2cc(Nc3nnc(C)c4ccccc34)ccc21	-0.27
Cc1ccc(C(C)C)c(OCc2nc3ccccc3n2C)c1	0.86
COc1cccc(-c2nc3cc(OC)c(OC)cc3c(=O)o2)c1	0.18
O=C1CN(CC(=O)N2CCN(c3ccc(F)cc3)CC2)c2ccccc2O1	-3.2
O=C(c1c2oc(-c3ccccc3)ccc-2c2ccccc12)C(F)(F)F	2.7
Cc1nn(-c2ccccc2)nc1C(=O)Nc1nncs1	-8.2
COc1cccc(C=NCCCC2C=NNC2=O)c1O (configuration not stated)	5.2*
Nc1n[nH]c(=O)c2cc(-c3ccc(Cl)cc3)[nH]c(=O)c12	-0.77
CCSCCOC(=O)C1=C(C)NC2=C(C(=O)CC(c3ccccc3)C2)C1c1cccc(F)c1 (configuration not stated)	3.7*
CCOc1ccc(C2CC(=O)C3=C(C2)NC(C)=C(C(=O)OCCOC)C3c2cccs2)cc1OC (configuration not stated)	-1.4
O=C(c1ccncc1)N(c1ccc2oc(=O)sc2c1)S(=O)(=O)c1cccs1	5.5*
SMILES	Dicer processing
N#Cc1c(Cl)cccc1OCC(F)(F)F	0.95
CSc1nnc2c(n1)OC(c1ccc(C)cc1)Nc1ccccc1-2 (configuration not stated)	-0.71
COc1ccc(C2NN=C(c3ccccc3OCc3ccccc3)C2O)cc1 (configuration not stated)	-0.96
COc1cc2cc(OCc3cccc(C)c3)nc(C)c2cc1OC	-1.6
COc1ccc(C2NC(=O)c3ccccc3N2)cc1O (configuration not stated)	1.3
COC(=O)c1ccc(Oc2cc(C)nc(N)n2)cc1	0.85
CC1(C)CC(=O)C2=C(C1)Nc1ncnn1C2c1ccc(Cl)cc1 (configuration not stated)	3.2*
Cc1cc(C)n(CC(O)c2ccccc2)n1 (configuration not stated)	2.1
COc1ccc(NC2=NC(C)(CO)CS2)cc1 (configuration not stated)	0.62
